Among the data in ChEMBL document CHEMBL1961873, “Compounds: GSK PKIS; Assays: Nanosyn kinase panel” (2012) are inhibition values, retold here.

For assay [1], the system named is Tyrosine-protein kinase ABL1 (Homo sapiens), P00519 [T315I]. As to conditions: at 1 µM.
Assay [2] relates to Tyrosine-protein kinase ABL1 (Homo sapiens), P00519 [Y253F]. As to conditions: at 0.1 µM.
Assay [3] has the same test system. Particulars: at 1 µM.
Assay [4] deals with Tyrosine-protein kinase ABL1 (Homo sapiens) (UniProt P00519). Particulars: at 0.1 µM.
The target is the same in assay [5]. Particulars: at 1 µM.
In assay [6] the target is ALK tyrosine kinase receptor (Homo sapiens) (UniProt Q9UM73). Particulars: at 0.1 µM.
For assay [7] the target is unchanged. Particulars: at 1 µM.
Assay [8] deals with Tyrosine-protein kinase ABL2 (Homo sapiens) (UniProt P42684). Particulars: at 0.1 µM.
For assay [9] the target is unchanged. Particulars: at 1 µM.
In assay [10] the target is Tyrosine-protein kinase receptor UFO (Homo sapiens) (UniProt P30530). Particulars: at 0.1 µM.
The target is the same in assay [11]. As to conditions: at 1 µM.
The target in assay [12] is Tyrosine-protein kinase Blk (Homo sapiens) (UniProt P51451). Particulars: at 0.1 µM.
Assay [13] shares this target. As to conditions: at 1 µM.
The target of assay [14] is T1, Cytoplasmic tyrosine-protein kinase BMX (Homo sapiens) (UniProt P51813).
T1 sequence (whole entry): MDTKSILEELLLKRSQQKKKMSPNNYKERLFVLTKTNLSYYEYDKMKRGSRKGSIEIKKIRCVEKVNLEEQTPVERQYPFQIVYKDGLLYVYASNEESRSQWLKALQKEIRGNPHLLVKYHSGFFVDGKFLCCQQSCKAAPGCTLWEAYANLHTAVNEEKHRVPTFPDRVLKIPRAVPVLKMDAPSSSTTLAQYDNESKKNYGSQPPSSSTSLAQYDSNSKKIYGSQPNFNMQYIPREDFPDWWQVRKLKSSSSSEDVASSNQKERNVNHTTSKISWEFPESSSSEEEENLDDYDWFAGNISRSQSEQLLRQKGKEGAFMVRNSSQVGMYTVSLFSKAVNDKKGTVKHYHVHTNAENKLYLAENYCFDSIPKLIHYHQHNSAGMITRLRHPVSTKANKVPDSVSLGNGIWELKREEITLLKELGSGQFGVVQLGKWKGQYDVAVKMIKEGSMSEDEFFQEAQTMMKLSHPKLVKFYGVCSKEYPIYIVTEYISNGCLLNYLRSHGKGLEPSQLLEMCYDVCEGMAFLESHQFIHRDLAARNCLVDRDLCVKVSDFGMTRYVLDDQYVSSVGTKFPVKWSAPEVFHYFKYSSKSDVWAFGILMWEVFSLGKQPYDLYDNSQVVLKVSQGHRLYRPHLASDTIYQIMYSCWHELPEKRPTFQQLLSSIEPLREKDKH
Particulars: at 0.1 µM.

Assay [15] addresses T1, Cytoplasmic tyrosine-protein kinase BMX (Homo sapiens). As to conditions: at 1 µM.
Assay [16] concerns the target Protein-tyrosine kinase 6 (Homo sapiens) (UniProt Q13882). Particulars: at 0.1 µM.
Assay [17] has the same target. As to conditions: at 1 µM.
Assay [18] deals with Tyrosine-protein kinase BTK (Homo sapiens) (UniProt Q06187). As to conditions: at 0.1 µM.
The target is the same in assay [19]. Particulars: at 1 µM.
The target of assay [20] is Tyrosine-protein kinase CSK (Homo sapiens) (UniProt P41240). As to conditions: at 0.1 µM.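 Also: value given is the averaged percent inhibition of CSK kinase activity, from the GSK PKIS kinase inhibitor set screening panel.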

The inhibition is the relative decrease from the control value, in per cent.

Structures are written as SMILES.

Chain of Tyrosine-protein kinase receptor UFO (Homo sapiens) (P30530 whole entry): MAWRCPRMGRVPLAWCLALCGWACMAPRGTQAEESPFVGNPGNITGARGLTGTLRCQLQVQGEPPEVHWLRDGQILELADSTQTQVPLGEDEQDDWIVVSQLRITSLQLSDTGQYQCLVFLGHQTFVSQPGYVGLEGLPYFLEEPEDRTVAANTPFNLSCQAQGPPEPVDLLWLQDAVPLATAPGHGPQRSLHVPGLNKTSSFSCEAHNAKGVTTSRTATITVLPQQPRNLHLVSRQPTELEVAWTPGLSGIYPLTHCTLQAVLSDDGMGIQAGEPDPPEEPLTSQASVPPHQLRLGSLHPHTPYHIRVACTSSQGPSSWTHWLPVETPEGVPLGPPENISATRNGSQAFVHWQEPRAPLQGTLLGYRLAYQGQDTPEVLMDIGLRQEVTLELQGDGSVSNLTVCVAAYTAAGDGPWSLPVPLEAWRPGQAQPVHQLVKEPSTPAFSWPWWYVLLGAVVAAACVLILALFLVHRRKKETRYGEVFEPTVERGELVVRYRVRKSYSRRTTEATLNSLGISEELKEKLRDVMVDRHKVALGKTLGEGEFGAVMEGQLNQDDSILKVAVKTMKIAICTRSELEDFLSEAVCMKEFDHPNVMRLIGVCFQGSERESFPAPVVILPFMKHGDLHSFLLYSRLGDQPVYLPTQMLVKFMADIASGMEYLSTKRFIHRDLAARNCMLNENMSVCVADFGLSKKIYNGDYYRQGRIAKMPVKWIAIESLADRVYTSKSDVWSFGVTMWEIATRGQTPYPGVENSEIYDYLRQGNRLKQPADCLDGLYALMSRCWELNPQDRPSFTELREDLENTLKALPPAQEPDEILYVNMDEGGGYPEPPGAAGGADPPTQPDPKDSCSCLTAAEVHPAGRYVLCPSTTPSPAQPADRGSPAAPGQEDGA
Chain of Tyrosine-protein kinase Blk (Homo sapiens) (P51451 2-505 limits assumed): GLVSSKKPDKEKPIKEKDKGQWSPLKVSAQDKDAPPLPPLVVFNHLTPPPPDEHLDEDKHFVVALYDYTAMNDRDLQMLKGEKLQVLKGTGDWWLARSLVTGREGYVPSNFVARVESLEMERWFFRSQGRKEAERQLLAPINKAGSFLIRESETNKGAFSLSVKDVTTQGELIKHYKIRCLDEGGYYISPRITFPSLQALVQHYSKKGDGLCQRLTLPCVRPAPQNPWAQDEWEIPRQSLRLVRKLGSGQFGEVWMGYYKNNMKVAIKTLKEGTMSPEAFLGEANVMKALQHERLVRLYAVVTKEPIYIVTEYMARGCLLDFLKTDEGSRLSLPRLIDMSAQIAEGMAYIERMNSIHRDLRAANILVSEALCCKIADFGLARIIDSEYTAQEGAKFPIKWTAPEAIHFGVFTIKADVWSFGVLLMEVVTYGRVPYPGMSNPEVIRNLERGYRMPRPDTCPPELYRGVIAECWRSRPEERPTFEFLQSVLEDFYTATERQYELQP
Chain of Tyrosine-protein kinase ABL2 (Homo sapiens) (P42684 whole entry): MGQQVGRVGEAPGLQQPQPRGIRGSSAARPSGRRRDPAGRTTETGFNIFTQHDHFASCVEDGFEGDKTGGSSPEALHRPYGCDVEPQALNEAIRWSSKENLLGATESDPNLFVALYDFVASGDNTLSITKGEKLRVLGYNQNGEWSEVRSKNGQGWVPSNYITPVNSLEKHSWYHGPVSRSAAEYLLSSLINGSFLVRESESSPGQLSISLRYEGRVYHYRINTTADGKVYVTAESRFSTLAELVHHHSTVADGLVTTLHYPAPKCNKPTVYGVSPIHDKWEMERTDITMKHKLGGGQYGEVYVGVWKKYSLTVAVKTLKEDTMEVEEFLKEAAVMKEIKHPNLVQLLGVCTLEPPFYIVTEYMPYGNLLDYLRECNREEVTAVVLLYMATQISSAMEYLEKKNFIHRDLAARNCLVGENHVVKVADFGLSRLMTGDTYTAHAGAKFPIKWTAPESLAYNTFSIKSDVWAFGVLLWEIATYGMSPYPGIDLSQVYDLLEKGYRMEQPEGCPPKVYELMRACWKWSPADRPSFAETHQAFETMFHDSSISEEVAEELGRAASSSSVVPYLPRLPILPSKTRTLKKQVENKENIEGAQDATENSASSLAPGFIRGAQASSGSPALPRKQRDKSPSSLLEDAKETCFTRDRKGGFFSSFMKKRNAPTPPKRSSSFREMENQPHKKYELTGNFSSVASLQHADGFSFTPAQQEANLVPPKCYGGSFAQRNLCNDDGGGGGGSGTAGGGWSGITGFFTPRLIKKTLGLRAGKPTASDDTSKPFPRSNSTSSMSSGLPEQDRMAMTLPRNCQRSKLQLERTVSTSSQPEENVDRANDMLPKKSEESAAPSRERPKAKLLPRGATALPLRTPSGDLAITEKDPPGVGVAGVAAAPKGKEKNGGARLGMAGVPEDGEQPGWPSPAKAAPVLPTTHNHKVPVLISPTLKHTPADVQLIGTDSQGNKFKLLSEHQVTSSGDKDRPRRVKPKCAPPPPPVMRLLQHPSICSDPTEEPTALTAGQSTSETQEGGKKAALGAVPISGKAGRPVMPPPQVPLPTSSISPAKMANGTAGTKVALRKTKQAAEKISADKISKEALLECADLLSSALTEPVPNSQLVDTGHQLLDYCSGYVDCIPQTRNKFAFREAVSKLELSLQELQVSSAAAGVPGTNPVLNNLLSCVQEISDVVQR
Chain of ALK tyrosine kinase receptor (Homo sapiens) (Q9UM73 19-1620 limits assumed): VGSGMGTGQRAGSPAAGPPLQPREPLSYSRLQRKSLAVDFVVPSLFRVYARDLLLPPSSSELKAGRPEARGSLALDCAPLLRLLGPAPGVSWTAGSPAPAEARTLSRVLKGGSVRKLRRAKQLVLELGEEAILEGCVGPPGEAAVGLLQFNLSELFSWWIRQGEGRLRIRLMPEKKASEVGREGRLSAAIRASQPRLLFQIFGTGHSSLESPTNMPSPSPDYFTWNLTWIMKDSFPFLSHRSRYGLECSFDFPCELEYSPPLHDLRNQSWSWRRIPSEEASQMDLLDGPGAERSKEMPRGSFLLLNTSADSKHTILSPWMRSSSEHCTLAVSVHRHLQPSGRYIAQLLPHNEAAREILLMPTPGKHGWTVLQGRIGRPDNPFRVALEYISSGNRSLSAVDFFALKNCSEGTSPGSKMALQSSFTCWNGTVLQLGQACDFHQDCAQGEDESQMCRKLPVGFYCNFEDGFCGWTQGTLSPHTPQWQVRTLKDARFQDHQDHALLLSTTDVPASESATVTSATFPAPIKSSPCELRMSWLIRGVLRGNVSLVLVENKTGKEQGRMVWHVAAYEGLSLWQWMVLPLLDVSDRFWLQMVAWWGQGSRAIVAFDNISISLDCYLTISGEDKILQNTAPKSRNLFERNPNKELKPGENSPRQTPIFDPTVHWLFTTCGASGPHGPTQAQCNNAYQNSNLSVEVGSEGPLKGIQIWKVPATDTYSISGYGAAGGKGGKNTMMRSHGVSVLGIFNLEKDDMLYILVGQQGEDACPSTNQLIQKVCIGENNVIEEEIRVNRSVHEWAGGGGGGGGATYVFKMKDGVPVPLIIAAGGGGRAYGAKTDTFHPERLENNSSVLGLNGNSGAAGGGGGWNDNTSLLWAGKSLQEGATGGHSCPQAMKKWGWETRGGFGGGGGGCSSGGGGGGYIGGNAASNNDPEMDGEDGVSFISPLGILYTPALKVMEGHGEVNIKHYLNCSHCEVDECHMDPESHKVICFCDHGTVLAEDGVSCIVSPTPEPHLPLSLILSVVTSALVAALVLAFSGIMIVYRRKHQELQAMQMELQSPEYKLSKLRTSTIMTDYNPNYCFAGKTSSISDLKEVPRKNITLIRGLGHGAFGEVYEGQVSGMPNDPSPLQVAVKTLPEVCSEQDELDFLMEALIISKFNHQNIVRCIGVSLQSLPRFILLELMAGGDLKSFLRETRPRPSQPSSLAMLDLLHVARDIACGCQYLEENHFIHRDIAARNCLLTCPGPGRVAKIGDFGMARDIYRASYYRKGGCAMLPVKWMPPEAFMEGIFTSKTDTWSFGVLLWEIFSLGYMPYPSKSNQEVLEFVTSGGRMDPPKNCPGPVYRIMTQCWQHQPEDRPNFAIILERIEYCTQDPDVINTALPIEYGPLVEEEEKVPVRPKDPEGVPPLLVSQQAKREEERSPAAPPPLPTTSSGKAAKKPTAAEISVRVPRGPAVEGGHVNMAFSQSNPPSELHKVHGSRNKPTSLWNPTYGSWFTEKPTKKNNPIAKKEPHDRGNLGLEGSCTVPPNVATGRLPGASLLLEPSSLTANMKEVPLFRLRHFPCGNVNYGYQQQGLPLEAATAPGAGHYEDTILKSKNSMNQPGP
Chain of Tyrosine-protein kinase BTK (Homo sapiens) (Q06187 whole entry): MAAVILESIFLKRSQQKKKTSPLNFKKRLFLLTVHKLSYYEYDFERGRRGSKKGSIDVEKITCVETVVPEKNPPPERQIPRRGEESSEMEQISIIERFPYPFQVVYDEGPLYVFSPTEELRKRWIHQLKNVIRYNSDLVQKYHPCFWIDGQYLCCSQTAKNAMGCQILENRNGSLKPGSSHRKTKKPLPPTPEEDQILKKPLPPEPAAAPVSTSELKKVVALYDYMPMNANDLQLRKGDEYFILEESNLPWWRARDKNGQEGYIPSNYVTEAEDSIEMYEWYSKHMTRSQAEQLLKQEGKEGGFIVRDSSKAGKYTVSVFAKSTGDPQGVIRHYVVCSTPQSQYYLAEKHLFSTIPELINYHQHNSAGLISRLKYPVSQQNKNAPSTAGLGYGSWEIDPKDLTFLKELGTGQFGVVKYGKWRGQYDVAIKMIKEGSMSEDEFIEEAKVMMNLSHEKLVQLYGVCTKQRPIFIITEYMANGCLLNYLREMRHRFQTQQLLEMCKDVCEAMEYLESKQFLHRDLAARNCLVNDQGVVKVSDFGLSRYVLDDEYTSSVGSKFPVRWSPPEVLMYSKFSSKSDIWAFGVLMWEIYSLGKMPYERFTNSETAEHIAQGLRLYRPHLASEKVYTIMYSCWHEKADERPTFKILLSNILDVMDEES

With `NS(=O)(=O)c1ccc(N/N=C2\C(=O)Nc3ccc(Cl)cc32)cc1`, the inhibition came out at 11.8% in [1]; 1.42% in assay [2]; 11.1% in assay [3]; 2.16% in assay [4]; 10.6% in assay [5]; 1.16% in [6]. Also, the inhibition is 5.53% in assay [7]; 5.17% in [8]; 11.6% in assay [9]; -1.64% in assay [10]; -3.81% in assay [11]; 2.51% in [12]. In addition, the inhibition in assay [13] is 6.13%; in assay [14], -0.25%; in assay [15] it was 4.68%; in assay [16], 2.27%; in assay [17], 5.96%; in assay [18], 0.31%. The inhibition in [19] turned out to be 0.56%; in assay [20], 4.9%.
On to `NS(=O)(=O)c1ccc(NC=C2C(=O)Nc3ccc4ncsc4c32)cc1`, for which the inhibition in [1] was found to be 61.6%; in [2] it was 10.6%; in assay [3] it was 48.7%; in assay [4] it was 7.95%; in [5] it was 44.8%; in [6], 7.33%. For the same molecule, the inhibition in assay [7] is 32.2%; in assay [8], 5.56%; in assay [9], 31.4%; in assay [10], -4.15%; in assay [11] it was 42.4%; in assay [12], 8.34%. Further, the inhibition is 58.3% in assay [13]; 6.93% in [14]; 13.8% in [15]; 3.25% in [16]; 8.92% in assay [17]; 0.4% in assay [18]. Besides, the inhibition turned out to be 3.74% in assay [19] and 2.77% in [20].
`NS(=O)(=O)c1cccc(Nc2cc(-c3ccc(F)cc3)n[nH]2)c1`: the inhibition was determined as 9% in [1]; 4.2% in [2]; 17% in [3]; 3.39% in assay [4]; 12.4% in assay [5]; 1.3% in [6]. For the same molecule, the inhibition in assay [7] is 2.54%; in assay [8], 3.38%; in assay [9], 9.78%; in assay [10] it was -0.57%; in assay [11] it was -3.83%; in assay [12] it was 2.05%. For the same molecule, the inhibition in [13] is 6.41%; in assay [14], -2.37%; in assay [15], 4.82%; in [16] it was 1.68%; in [17], 3.52%; in assay [18], 0.73%. Besides, the inhibition in assay [19] came to 0.11%; in assay [20], 4.6%.
On to `CCOc1nccc2c1nc(-c1nonc1N)n2CC`, for which the inhibition in assay [1] is 6.12%; in [2], 1.56%; in assay [3], 6.81%; in [4], 4.96%; in [5], 14.6%; in [6], 2.69%. The inhibition was 5.24% in assay [7]; 3.48% in assay [8]; 11.2% in assay [9]; 0.71% in assay [10]; -0.05% in assay [11]; 3.42% in assay [12]. In addition, the inhibition in assay [13] came out at 2.55%; in [14], 1.6%; in [15], 1.81%; in [16], 0.8%; in [17], 2.85%; in assay [18] it was 1.49%. For the same molecule, the inhibition in assay [19] is 2.44%; in assay [20], 3.08%.
As for `COC(=O)c1ccc2c(c1)C(=Cc1cc(Br)c(O)c(Br)c1)C(=O)N2`, the inhibition in assay [1] stood at 2.87%; in assay [2], 2.56%; in assay [3], 15.9%; in assay [4], 7.83%; in [5], 21.2%; in assay [6], 5.2%. The inhibition in assay [7] was 15%; in [8], 5.66%; in assay [9], 15.4%; in assay [10] it was -5.02%; in [11] it was -4.28%; in [12], 3.19%. For the same molecule, the inhibition in assay [13] was 11.6%; in assay [14] it was 3.04%; in assay [15] it was 7.64%; in assay [16] it was 2.4%; in [17] it was 6.95%; in [18] it was -1.29%. Further, the values for the inhibition in [19] and in [20] were 0.81% and -0.27%, respectively.
Take `Cc1ccc(C(=O)NC2CC2)cc1-c1ccc2[nH]ncc2c1`: the inhibition in assay [1] is 2.89%; in [2], -1.37%; in assay [3], 0.48%; in [4] it was -0.56%; in assay [5] it was 0.77%; in assay [6], -1.6%. Also, the inhibition is -1.66% in assay [7]; -1.18% in assay [8]; 0.73% in [9]; 3.54% in assay [10]; 6.55% in [11]; -1.8% in [12]. Moreover, the inhibition is -1.6% in assay [13]; -2.64% in assay [14]; -6.39% in assay [15]; -2.14% in assay [16]; -3.93% in [17]; 0.06% in assay [18]. The inhibition in assay [19] was -1.33%.
On to `Cc1cc(O)cc(C)c1/C=C/c1cncc(C(=O)N(C)C)c1`, for which the inhibition in assay [1] came out at 1.49%; in assay [2], 2.53%; in assay [3], 14.2%; in assay [4], 6.26%; in assay [5], 17.9%; in [6] it was 1.7%. The inhibition in assay [7] is 3.57%; in assay [8], 4.85%; in [9] it was 12%; in assay [10], -0.49%; in assay [11], 3.27%; in [12] it was 2.94%. The inhibition in assay [13] is 3.78%; in assay [14] it was -2.2%; in [15], 5.69%; in assay [16] it was 2.85%; in [17] it was 6.32%; in assay [18], 1.28%. For the same molecule, the inhibition is 1.08% in [19] and 4.08% in assay [20].
